Experimental data as given in PubChem BioAssay (Tox21).
Calls of active or inactive are those of the source. A call without a number means that no potency is given here. The call rests on the fitted dose curve; in most records, active means well fitted cell-killing curve with a large enough effect in the repeat runs; inconclusive means weak or mixed curves, or effect the other way; inactive means flat fitted curve, though single readings scatter.

Experiment: qHTS assay to identify small molecule HDAC inhibitors - cell viability counter screen (AID 1259365); further: nearly all actives have a fitted effect of over 50% in size
Details: HCT-116 viability, CellTiter-Glo ATP luminescence, 2 h; series mostly up to 92.4 µM
Source text: U.S. Tox21 Program National Center for Advancing Translational Sciences [NCATS] NIH Chemical Genomics Center [NCGC] U.S. Environmental Protection Agency [EPA] National Institutes of Environmental Health Sciences [NIEHS] National Toxicology Program [NTP] U.S. Food and Drug Administration [FDA] Tox21 Assay Overview: Histone deacetylases (HDACs) are a group of epigenetic enzymes that regulate gene expression by histone deacetylation. HDACs are capable of introducing epigenetic modifications and such aberrations contribute to the onset and progression of several human diseases, thus making HDACs a popular therapeutic target. For identifying endogenous class I/II HDAC inhibitors a homogenous, luminogenic HDAC I/II cell based assay was used to measure the relative activity of class I and II HDACs from cells. Wild type HCT-116 cells were used to screen Tox21 compound libraries for identifying class I/II HDAC inhibitors.
Tox21 Assay Protocol Summary: HCT-116 cells were dispensed at 1,500 per well in 5uL of culture medium into white solid bottom 1536-well plates (Greiner Bio-One, Monroe, NC) using a Multidrop Combi (Thermo Scientific, Waltham, MA) dispenser. The assay plates were incubated at 37 C and 5% CO2 for an overnight, and then 23nL of compounds dissolved in DMSO and positive control were transferred using a Pintool station (Wako, San Diego, CA). The assay plates were incubated at 37C and 5% CO2 for 2hr. After compound treatment, 4uL of CellTiter-Glo reagent (Promega Corporation, Madison, WI) was added to each well of the assay plates using Flying Reagent Dispenser (FRD, Aurora Discovery, San Diego, CA) and incubated the assay plates at room temperature for 30min. The luminescence signal was quantified using a ViewLux plate reader (Perkin Elmer, Shelton, CT).

| Compound | Potency | activity change, negative = cytotoxicity |
| --- | --- | --- |
| CCOP(=S)(OCC)SCn1nnc2ccccc2c1=O | inactive | – |
| C/C=C/C=O | inactive | – |
| Brc1ccccc1 | inactive | – |
| CC(c1ccc(O)cc1)(c1ccc(O)cc1)c1ccc(O)cc1 | inactive | – |
| CN(C)c1ccc(N(C)C)cc1 | inactive | – |
| Clc1cccc2ccccc12 | inactive | – |
| Clc1ccc(C2(Cn3cncn3)CC(Br)CO2)c(Cl)c1 (stereo not given) | inactive | – |
| Nc1nc(=S)[nH][nH]1 | inactive | – |
| C#CCOC(C(=O)OCCN(C)C)(c1ccccc1)c1ccccc1 | inactive | – |
| CCOP(=O)(OCC)O/C(=C/Cl)c1ccc(Cl)cc1Cl | inactive | – |
| COP(=S)(OC)Oc1ccc([N+](=O)[O-])cc1Cl | inactive | – |
| O=C1C(Cl)C(CCl)CN1c1cccc(C(F)(F)F)c1 (stereo not given) | inactive | – |
| CCN(C)N=O | inactive | – |
| CCOP(=S)(OCC)SCSCC | inactive | – |
| COC(=O)C(Cl)C(=O)OC | inactive | – |
| NC(=O)CI | inactive | – |
| C=COC(C)=O | inactive | – |
| CCOP(=O)(OCC)SCCSCC | inactive | – |
| CCCCOC(=O)c1ccccc1C(=O)OCc1ccccc1 | inactive | – |
| CCOP(=O)(OCC)Oc1ccc([N+](=O)[O-])cc1 | inactive | – |

| Compound | Potency | activity change, negative = cytotoxicity |
| --- | --- | --- |
| N#CCc1ccccc1 | inactive | – |
| Cc1cc(=O)[nH]o1 | inactive | – |
| BrCC(Br)C1CCC(Br)C(Br)C1 (stereo not given) | inactive | – |
| CCOc1nc(F)cc2nc(S(=O)(=O)Nc3c(Cl)cccc3Cl)nn12 | inactive | – |
| NC(=O)C(Cl)(Cl)Cl | inactive | – |
| C=C(C#N)CCC#N | inactive | – |
| NCC(CC(=O)O)c1ccc(Cl)cc1 (stereo not given) | – | -1.28% [at 0.349 µM] (inactive) |
| CCC(Cl)CCl (stereo not given) | inactive | – |
| CC(C)(OO)c1ccccc1 | inactive | – |
| CNC(C)Cc1ccccc1OC (stereo not given) | inactive | – |
| COP(=S)(Oc1cc(Cl)c(Br)cc1Cl)c1ccccc1 (stereo not given) | inactive | – |
| ClCCCCBr | inactive | – |
| Cc1c(F)c(F)c(COC(=O)C2C(/C=C(\Cl)C(F)(F)F)C2(C)C)c(F)c1F (stereo not given) | inactive | – |
| O=S1OC[C@@H]2[C@H](CO1)[C@]1(Cl)C(Cl)=C(Cl)[C@@]2(Cl)C1(Cl)Cl (stereo not given in full) | inactive | – |
| C[N+](C)(C)CCCl | inactive | – |
| CC(C)(C)c1cc([N+](=O)[O-])cc([N+](=O)[O-])c1O | inactive | – |
| O=C(O)CC(Cl)C(=O)O (stereo not given) | inactive | – |
| N#CCC#N | inactive | – |
| CC/C(=N\OC/C=C/Cl)C1=C(O)CC(C2CCOCC2)CC1=O (stereo not given) | inactive | – |
| Cc1ccccc1CCl | inactive | – |
